From PubChem BioAssay
Shown is part of a subset that was picked to be rich in hits.
Tg IFNy HTS: blocks Toxoplasma gondii growth in the presence of IFN-gamma; actives 3.8% (n = 69,000); Toxoplasma gondii growth in IFN-gamma-treated host cells; active compounds read low; activity change, negative = inhibition, % (test concentration not listed); in the data active = activity change below about -70%, passing the limit was not always enough;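 also: host cells are HeLa cells infected with Toxoplasma gondii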
The depositor's hits bear a star; ! = a repeat was not active.

`OC[C@H]1O[C@@H](n2cnc3c(NC4CCCC4)ncnc32)[C@H](O)[C@@H]1O` gave Tg IFNy HTS -2.0.
For CNC(=O)[C@H]1C[C@@H]2OCC[C@@H]2N(CCOCc2ccccc2)C1 the results were Tg IFNy HTS -2.2.
For O=c1[nH]c(O)c(N=Nc2ccc(S(=O)(=O)N3CCCC3)cc2)c(=O)[nH]1 the results were Tg IFNy HTS -74.2*.
Screening Cc1c(-c2ccccc2)n[nH]c1C(=O)N1CCC(c2ccccc2C(=O)O)C1 (stereo unspecified) returned Tg IFNy HTS -5.9.
Cc1nc2ccc(C(=O)N3CCN(Cc4ccco4)C(CCO)C3)cc2[nH]1 (stereo unspecified) was read as Tg IFNy HTS -5.6.
`COCC1c2nnn(C)c2CCN1C(=O)Cc1ccc(F)cc1C` (stereo unspecified) gave Tg IFNy HTS -6.1.
For CCOC(=O)N1CCC(N2CCN(c3cc(N(C)CC)ncn3)CC2)CC1 the results were Tg IFNy HTS -3.3.
Screening Cc1ncc(CO)c(CO)c1O returned Tg IFNy HTS 6.3.
For Cc1ccc(NC(=O)c2nc(Nc3ccccc3)c3ccccc3n2)cc1 the results were Tg IFNy HTS -6.0.
COc1cccc(NC(=O)Nc2ccc3c(c2)C(=O)N(C)C[C@H](OC)[C@H](C)CN[C@@H](C)CO3)c1 was read as Tg IFNy HTS 19.5.
Cc1cc(C)n(-c2nc(C(=O)NCCOc3ccc(F)cc3)cs2)n1 was read as Tg IFNy HTS 11.5.
O=C(O)c1ccc(-c2cccc(-n3cccn3)c2)o1 was read as Tg IFNy HTS -44.6.
For COCC1CCC2(CCN(C(=O)c3cccc(C)c3)CC2)N1CC1CC1 (stereo unspecified) the results were Tg IFNy HTS 27.3.
CC(=O)Oc1ccc(-c2ccc(OC(C)=O)cc2)cc1 was read as Tg IFNy HTS 23.1.
Screening CN(Cc1ccccn1)C(=O)C1=NOC2(CCN(S(=O)(=O)c3ccc(F)cc3)C2)C1 (stereo unspecified) returned Tg IFNy HTS -79.9*.
O=C(Cc1c[nH]c2ccccc12)Nc1cc(-c2ccccn2)no1 was read as Tg IFNy HTS 264.3.
For CSc1ncnc2c1nnn2Cc1ccccc1Cl the results were Tg IFNy HTS -28.1.
For Cc1ccc(C(NC(=O)CCn2c(C)cc(C)nc2=O)c2cccnc2)cc1 (stereo unspecified) the results were Tg IFNy HTS -3.9.
COCCN1C[C@@H]2CN(S(=O)(=O)c3cccs3)C[C@H]2C1=O was read as Tg IFNy HTS 98.0.
`O=C(c1ccc(Br)o1)N1CCC2(CC1)Nc1cc(F)ccc1-n1cccc12` gave Tg IFNy HTS -27.0.
COC(=O)Nc1ccc(S(=O)(=O)N2CCCCC2)cc1 was read as Tg IFNy HTS 24.8.
`CC(C)N1CCc2[nH]nc(C(=O)N3CCOCC3)c2C1` gave Tg IFNy HTS -6.7.
`COCCN1C(=O)CCc2cc(NS(=O)(=O)c3ccc(Br)cc3)ccc21` gave Tg IFNy HTS 6.7.
For Cc1cccc(-c2ncc(CN(C)Cc3ccc4nsnc4c3)cn2)c1 the results were Tg IFNy HTS -40.2.
Screening CN(C)C(=O)c1ccc(-c2cccc(-c3nc(C(=O)NC4CCCCC4)cc4c3[C@H](CCO)N([S@@](=O)C(C)(C)C)C4)c2)cc1 returned Tg IFNy HTS -47.6.
For CC[C@@H](C(=O)C(C)[C@@H](O)[C@H](C)CCc1ccc(C)c(O)c1C(=O)O)C1OC(CC)(C2CC[C@](O)(CC)[C@H](C)O2)C[C@@H]1C (stereo partly specified) the results were Tg IFNy HTS -74.3*.
For COc1ccc(-c2nc(Cc3noc(-c4ccccc4F)n3)c(C)o2)cc1 the results were Tg IFNy HTS -113.2*.
Screening CCN1CCOCC2(CCCN(C(=O)Cc3ccsc3)C2)C1 (stereo unspecified) returned Tg IFNy HTS -80.3*.
Cc1ccc(NC(=O)c2c(O)c3cccnc3n(-c3ccc(F)cc3)c2=O)c(C)c1 was read as Tg IFNy HTS 60.1.
Screening Cc1ccc(C)c(NC(=O)N2CCN(Cc3nc(-c4ccccc4C)oc3C)CC2)c1 returned Tg IFNy HTS -0.1.
COc1cc(CCC(=O)N2CCC3(CC2)Nc2ccccc2-n2cccc23)cc(OC)c1OC was read as Tg IFNy HTS -20.5.
CC(C)(C)c1ccc(C(O)CCCN2CCC(C(O)(c3ccccc3)c3ccccc3)CC2)cc1 (stereo unspecified) was read as Tg IFNy HTS -91.2*!.
For CCOc1cccc(C2c3[nH]c4ccccc4c3CCN2C(=O)COc2ccccc2)c1 (stereo unspecified) the results were Tg IFNy HTS inactive.
Cc1oc(-c2ccccc2)nc1CSc1nc2c(=O)[nH]cnc2n1C was read as Tg IFNy HTS -11.8.
For CC1NCCn2c(COCc3ccccn3)cnc21 (stereo unspecified) the results were Tg IFNy HTS -83.3*.
For CC(C)c1cc(C(=O)O)nn1C1CCS(=O)(=O)C1 (stereo unspecified) the results were Tg IFNy HTS 12.8.
